Source: PubChem (National Center for Advancing Translational Sciences (NCATS))
TDP1 inh: TDP1 (human) enzyme inhibition; Q9NUW8; recombinant TDP1, AlphaScreen DNA substrate cleavage; Potency, µM (titrated, usually from 130 µM), for the others: at the top dose activity change, negative = inhibition, most hits filed as inhibitors; actives 0.28% (n = 350,000); AID 485290; note: potency is the fitted concentration of half-maximal effect; nearly all actives have a fitted effect of over 40% in size
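Recombinant human Tdp1 (E. coli-expressed, 1 nM final) preincubated with compounds 15 min at room temperature, then 5'-biotin/3'-phosphotyrosine-FITC DNA substrate (15 nM final) added for 5 min. AlphaScreen beads (10 ug/ml final) added 10 min; cleavage lowers signal.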
Six1-Eya2 inh: blocks human Six1 binding to Eya2; AlphaScreen GST-Six1/His-Eya2 binding, biochemical; active compounds read low; actives 0.56% (n = 360,000); AID 651725; activity change, % (concentration not given with the values); Q15475+O00167; in the data active = activity change below about -65%; inconclusive = mostly about -30% to -63%
Target sequence (O00167 whole entry, looked up): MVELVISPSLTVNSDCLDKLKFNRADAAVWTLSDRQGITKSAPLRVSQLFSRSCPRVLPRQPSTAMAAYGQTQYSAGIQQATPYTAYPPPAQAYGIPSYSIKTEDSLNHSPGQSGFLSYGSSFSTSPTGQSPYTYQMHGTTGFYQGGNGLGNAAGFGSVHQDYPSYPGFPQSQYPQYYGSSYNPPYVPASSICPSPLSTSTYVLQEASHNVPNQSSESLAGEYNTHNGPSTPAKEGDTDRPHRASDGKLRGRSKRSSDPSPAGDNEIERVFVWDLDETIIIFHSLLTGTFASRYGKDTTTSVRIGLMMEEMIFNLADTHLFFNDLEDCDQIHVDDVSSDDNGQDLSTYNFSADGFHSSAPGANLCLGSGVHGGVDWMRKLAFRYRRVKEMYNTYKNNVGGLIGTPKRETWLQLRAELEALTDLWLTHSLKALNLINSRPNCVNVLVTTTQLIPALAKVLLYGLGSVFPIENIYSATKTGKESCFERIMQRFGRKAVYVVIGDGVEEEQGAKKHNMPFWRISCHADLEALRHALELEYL
Target sequence (Q15475 whole entry, looked up): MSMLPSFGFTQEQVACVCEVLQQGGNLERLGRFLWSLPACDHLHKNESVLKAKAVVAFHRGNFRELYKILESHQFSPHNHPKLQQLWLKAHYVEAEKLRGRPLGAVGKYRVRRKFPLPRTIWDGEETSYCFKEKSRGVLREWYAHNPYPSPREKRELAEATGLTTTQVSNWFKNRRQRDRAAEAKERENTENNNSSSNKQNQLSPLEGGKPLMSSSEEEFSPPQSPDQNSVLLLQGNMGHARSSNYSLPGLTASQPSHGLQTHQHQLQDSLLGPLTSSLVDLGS
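Homogeneous AlphaScreen proximity assay pairing GST-Six1 with His-tagged Eya2 (added as 5X mix: 250 nM and 500 nM) in 50 mM Tris pH 8.0, 300 mM NaCl, 1 mM TCEP. Glutathione donor and nickel acceptor beads; 1 h, 37 °C, dark.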
CtBP-E1A blk: blocks the CtBP interaction with E1A; AlphaScreen GST-E1A/His-CtBP binding, 1536-well; active compounds read low; activity change, % (test concentration not listed); actives 0.49% (n = 340,000); in the data active = activity change below about -65%; inconclusive = mostly about -30% to -63%
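In 5 uL wells, 23 nL compound meets equimolar GST-E1A and His-CtBP (5X stock 125 nM each) for 2 h, 37 °C. Beads (5X, 50 ug/mL) then 1 h, 37 °C, dark.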
DT40 TDP1 no CPT: qHTS for Inhibitors of human tyrosyl-DNA phosphodiesterase 1 (TDP1): qHTS in cells in absence of CPT. DT40 Tdp1-/- hTDP1 cells, no CPT, ATP luminescence, 48 h. Potency, µM (series often up to 46.2 µM), for inactives: top-dose activity change, negative = growth inhibition, actives largely listed as inhibitors. actives 15% (n = 420,000). AID 686978, 2013; note: potency is the fitted concentration of half-maximal effect; nearly all actives have a fitted effect of over 55% in size
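Cells were dispensed at 400 per well, compounds added by pin tool, plates incubated ≥48 hr at 37 °C, then CellTiter-Glo added for 30 min at room temperature before luminescence reading. Line: DT40 Tdp1-/- complemented with hTDP1; camptothecin omitted.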
DT40 TDP1 CPT: DT40-hTDP1 cell growth loss with CPT; chicken DT40 Tdp1-/-;hTDP1 cells + 20 nM CPT, ATP luminescence, 48 h; Potency, µM (doses to about 46.2 µM), without a hit: at the highest dose activity change, negative = growth inhibition, usual class: inhibitors; actives 12% (n = 420,000); note: potency is the fitted concentration of half-maximal effect; nearly all actives have a fitted effect of over 55% in size
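Chicken DT40 Tdp1-/- cells stably complemented with human TDP1 were seeded at 400 cells/well in medium containing 20 nM camptothecin, exposed to pin-transferred compounds, and grown at 37 °C for at least 48 hr. Viability was read as ATP luminescence.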
IL-1B inflam inh: inflammasome signaling inhibition, IL-1 beta readout. THP-1 LPS/ATP IL-1B secretion, AlphaLISA, 16 h; active compounds read low. actives 4.7% (n = 360,000). activity change, % at 57.5 µM; in the data active = activity change below about -50%; inconclusive = mostly about -30% to -49%
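THP-1 cells pretreated 1 hr with compounds (up to 57.5 uM final), then stimulated with LPS (250 ng/mL final) plus ATP (1.25 mM final); secreted IL-1B measured by AlphaLISA after 16 hr, decreased signal indicating inhibition.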
An asterisk follows results filed as active; ? = inconclusive; . = no result given; [ ] = another dose, or the depositor's remark. In the library only some 18% were active in any assay of this set; here they are far more common. Unless noted, calls come from the whole dose curve; as a rule, active = well fitted curve in the direction sought with a large enough effect; inconclusive = small, poorly fitted or top-dose-only effect, or another doubt; inactive = no such curve, though single readings can be large; an effect the other way counts as inactive or inconclusive. % is set by controls: 0 for no effect and ±100 for the full control effect.

SMILES	TDP1 inh	Six1-Eya2 inh	CtBP-E1A blk	DT40 TDP1 no CPT	DT40 TDP1 CPT	IL-1B inflam inh
CCN(CC)CCN1C(=O)c2ccccc2NC1c1ccc(F)cc1 (configuration not stated)	0%	3	-8	3%	-5%	1
Cc1ccc(S(=O)(=O)N(C)CCCC(=O)Nc2ccc(F)cc2)cc1	7%	9	-12	-25%	21µM*	1
CCCCN1CC(O)=C(c2nc(-c3ccc(Cl)cc3)cs2)C1=N	2%	-2	2	-17%	-13%	19
CCOC(=O)COn1c(-c2cccc(Cl)c2)nc2ccc([N+](=O)[O-])cc21	4%	3	13	-30%	-7%	1
COc1ccc(NS(=O)(=O)c2cc(NC(=O)c3ccco3)ccc2N2CCCCC2)cc1	4%	1	2	18µM*	?	0
Cc1ccc(CCNc2ncnc3onc(-c4ccc(Cl)cc4)c23)cc1	4%	.	.	26µM*	?	.
COc1ccc(-n2nc(C(=O)Nc3ccc(OC)c(OC)c3)c3c4ccccc4n(C)c3c2=O)cc1	6%	0	1	?	?	93
CC(=O)Nc1ccc(S(=O)(=O)N2CCN(C(=O)c3ncoc3-c3ccccc3)CC2)cc1	5%	-1	-8	12µM*	?	14
CC(=O)c1ccc(N2CCN(c3ccc(S(=O)(=O)N4CCN(C)CC4)cn3)CC2)cc1	-4%	-1	8	-36%	-33%	35
CC(=O)C1=C(C)N(Cc2ccccc2)C(=O)N[C@H]1c1cccs1	4%	14	25	-11%	-3%	0
O=C(Cc1nc2ccccc2[nH]1)c1cccc([N+](=O)[O-])c1	8%	-9	-13	3.7µM*	2.9µM*	0
COC(=O)[C@]1(Cc2ccccc2)N[C@H](CN(C)C(C)=O)[C@@H]2C(=O)N(Cc3ccccc3)C(=O)[C@@H]21	4%	1	9	4%	-6%	16
Cc1ccc(S(=O)(=O)N(C)Cc2ccc(C(=O)NN=C(CC(C)C)CC(C)C)cc2)cc1	6%	-5	0	23µM*	?	-27
Cc1sc2nc(CSCC(=O)Nc3c(F)cccc3F)[nH]c(=O)c2c1C	.	0	1	10µM*	12µM*	17
COc1ccc(/C=C2\C(=O)ON=C2c2ccccc2)cc1OC	.	18	.	?	26µM*	-98*
Cc1ccc(NC(=O)C2(C)CCN2CCc2ccccc2)cc1O (configuration not stated)	.	22	0	-21%	-24%	0
COc1ccc(Cc2c(-c3ccc(OC)c(OC)c3)nc3cc(C)c(Br)c(C)n23)c(C)c1	.	-7	-21	?	?	7
CC(=O)c1sc(NC(=O)CCOc2ccccc2)nc1C	1%	4	1	9%	-6%	-6
COc1ccc(-n2c(CCc3ccccc3)nnc2SCC(=O)c2ccccc2)cc1	3%	-6	-13	?	?	-80*
O=C(CCCOc1ccc(Cl)cc1Cl)NC(Cc1ccccc1)C(=O)O (configuration not stated)	.	13	9	-5%	-1%	2
CCOc1ncnc2c1sc1nc(C)cc(C)c12	.	-4	-1	-24%	11%	-18
Cc1ccc(C)c(NC(=O)C2(C)CCN2C(=O)C(C)C)c1 (configuration not stated)	.	1	0	2%	-12%	7
S=C(NCc1ccco1)N1CCN(C/C=C/c2ccccc2)CC1	5%	-15	-3	?	-27%	6
N#CC(c1ccccc1)c1ccc(C(=O)c2ccc(F)cc2)cc1 (configuration not stated)	2%	36	9	23µM*	-56%	4
